# Inconclusive results are not listed. Values without a mark were called inactive. The source made the active and inactive calls. Calls follow the shape of the dose curve; as a rule, active = well fitted inhibition curve with a large enough effect; inconclusive = small, poorly fitted or top-dose-only effect; inactive = flat fitted curve, though single readings scatter.
# Assay: qHTS for Inhibitors of Plasmodium falciparum (7G8) proliferation (AID 504316); also: nearly all actives have a fitted effect of over 65% in size;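 as to activity change, negative = inhibition: 0% = DMSO vehicle and -100% = 0.29 µM artemisinin full kill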
# Conditions: P. falciparum 7G8 in erythrocytes, SYBR Green DNA, 72 h; series mostly up to 6.7 µM; activity change, negative = inhibition: at the top concentration
# Text: Plasmodium falciparum is a virulent malarial parasite that kills 1-2 million people worldwide each year. Malaria not only inflicts tremendous suffering and morbidity on the human population, but has dramatically influenced the course of civilization with profound sociological and economic implications (Shah, S. 2010). Transmitted by mosquitoes, the sporozoite form of the parasite enters the blood stream to infect hepatocytes, where they become merozoites that infect red blood cells (erythrocytes). Within erythrocytes, merozoites begin a […] cycle of growth and division, after which the parasite is released to infect new red blood cells. Gametocytes, which form within erythrocytes as well, circulate in the bloodstream and are ingested by the mosquito, thereby completing the life cycle (see CDC website). To profile malarial lines for differential chemical responses and to identify inhibitors of malarial growth, an assay that measures P. falciparum growth and replication within erythrocytes was employed. This assay uses a DNA binding fluorescent dye (SYBR Green) to detect parasite DNA following cell lysis. Because mature erythrocytes lack DNA, only Plasmodium-derived DNA is detected. The P. falciparum line cp250, derived from a malarial isolate from Cambodia, (Mu, J., et al. 2010) was added to the panel of lines, Dd2, HB3, 7G8 and GB4 in this study. Laboratory of Assay Development and Screening Technology [ADST] and NIH Chemical Genomics Center [NCGC] Boston University, Chemistry Department, Center for Chemical Methodology and Library Development [CMLD-BU] NIH National Institute of Allergy and Infectious Diseases [NIAID]
# ADST Assay Protocol Summary: The 1536-well SYBR Green viability assay was based on the method of Bennett et al (2004) and described previously in 1536-well format (Yuan J., et al. 2009). For screening 3 ul culture medium was dispensed into 1536 well black clear bottom plates (Aurora Biotechnologies) using a Multidrop Combi (Thermo Fisher Scientific Inc.), 23 nL compounds in DMSO were added by a pin transfer (Cleveland, P.H. and Koutz, P.J, 2005) using a pin tool-based delivery system (Kalypsys), and 5 ul of erythrocytes infected with P. falciparum one of five lines (cp250, Dd2, HB3, 7G8 or GB4, 0.3% parasitemia, 2.5% hematocrit final concentration) were added. The plates were incubated at 37C in a humidified incubator in 5% CO2 for 72 h, and 2 ul lysis buffer (20 mM Tris HCl, 10 mM EDTA, 0.16% saponin, 1.6% triton X, 10X SYBR Green I (supplied as 10,000X final concentration by Invitrogen) was added to each well. The plates were mixed for 25 sec with gentle shaking and incubated overnight at room temperature in the dark. The following morning, fluorescence intensity at 485(14) nm excitation and 535(25) nm emission wavelengths was measured on an EnVision (Perkin Elmer) plate reader. Plate reads were normalized relative to the control inhibitor (0.29 uM artemisinin) and vehicle (DMSO) wells present on each plate and then corrected by an algorithm using vehicle-only control plates at the beginning and end of the compound plate stack. References Shah, S. (2010). The Fever: how malaria has ruled humankind for 500,000 years. New York, Sarah Crichton Books. CDC web site, http://www.cdc.gov/malaria/about/biology/index.html Mu, J., Myers, R.A., Jiang, H., Liu, S., Ricklefs, S., Waisberg, M., Chotivanich, K., Wilairatana, P., Krudsood, S., White, N.J., et Plasmodium falciparum genome-wide scans for positive selection, recombination hot spots and resistance to antimalarial drugs Nature Genetics 2010, 42, pp 268-271 Bennett TN, Paguio, M., Gligorijevic, B., Seudieu, C., Kosar, A. D., Davidson, E., and Roepe, P. D. Novel, rapid, and inexpensive cell-based quantification of antimalarial drug efficacy Antimicrobial Agents Chemother. 2004, 48(5): pp 1807-10 Yuan J, Johnson RL, Huang RL, Wichterman J, Jiang HY, Hayton K, Fidock DA, Wellems TE, Inglese J, Austin CP, Su XZ. […]
# Potency is read from the fitted curve at half-maximal effect.
Compound,"activity change, negative = inhibition",Potency
COC(=O)C1=C(C(=O)OC)[C@@H]2N(C)c3ccc(OC)cc3[C@@]23C[C@@H](C(=O)OC)N(C(=O)c2ccc(Br)cc2)C3=N1,-9.17%,
COC(=O)CCC(=O)OC1(C)C(=O)C=C2C=C(C3CC3)N(C3CCCC3)C=C2C1=O (stereo not given),0.372%,
CCOC(=O)CN1C(=O)N[C@@H](c2cccs2)C(C(C)=O)=C1C,-3.55%,
CC[C@@H](C)CN1C(=O)N[C@@H](c2ccccc2)C(C(=O)OC)=C1C,-12.4%,
CCN1C(=O)N[C@@H](CCc2ccccc2)[C@H](C(=O)OC)[C@H]1C,-13.3%,
C=CCN1c2ccccc2[C@]23C[C@@H](C(=O)OC)N(S(=O)(=O)c4ccc([N+](=O)[O-])cc4)C2=NC(C(=O)OC)=C(C(=O)OC)[C@H]13,,1.69 µM (active)
CCOC(=O)CN1C(=O)N[C@@H](c2cccc(F)c2)C(C(=O)OC)=C1C,1.8%,
COC(=O)CCC(=O)OC1(C)C(=O)C=C2C=C(C3CC3)N(CCCCO)C=C2C1=O (stereo not given),2.75%,
COC/C=C/C1=CC2=CC(=O)C(C)(OC(=O)c3cnc4ccccc4n3)C(=O)C2=CN1CCc1c[nH]c2ccccc12 (stereo not given),-5.31%,
COC(=O)CC1c2ccccc2C=C(C)N1C(=O)OC (stereo not given),,inactive
COc1ccc(-c2nc3c(c4c2C[C@H](c2ccccc2)OC4)CN(S(=O)(=O)c2ccc4c(c2)OCCN4C)CC3)c(C)c1,-3.95%,
COC(=O)C1=C(C(=O)OC)[C@@H]2N(C)c3ccc(OC)cc3[C@@]23C[C@@H](C(=O)OC)N(C(=O)COCc2ccccc2)C3=N1,3.11%,
COC(=O)CCCC1=CC2=CC(=O)C(C)(OC(=O)c3cccs3)C(=O)C2=CN1C(CO)CO (stereo not given),-0.111%,
COCCN1C(=O)N[C@@H](c2ccco2)C(C(=O)OC)=C1C,-7.63%,
CC1(OC(=O)C2CCCC2)C(=O)C=C2C=C(c3ccsc3)N(CCCCO)C=C2C1=O (stereo not given),,inactive
CCCCc1nc2c(c3c1C[C@H](C)OC3)CN(C(=O)C1CC1)CC2,-5.28%,
CCCCC1=CC2=CC(=O)C(C)(OC(=O)CC)C(=O)C2=CN1c1cccc(C#N)c1 (stereo not given),3.53%,
COC(=O)C1=C(C(=O)OC)[C@@H]2N(Cc3ccccc3)c3ccccc3[C@@]23C[C@@H](C(=O)OC)N(C(C)=O)C3=N1,-0.773%,
CC#CCN1c2ccccc2[C@]23C[C@@H](C(=O)OC)N(C(=O)COCc4ccccc4)C2=NC(C(=O)OC)=C(C(=O)OC)[C@H]13,-3.56%,
CCCC[C@]12Cc3c(ccc4ccccc34)[C@H](O1)C1=C(O2)C(=O)c2ccccc2C1=O,,1.51 µM (active)

Compound,"activity change, negative = inhibition",Potency
COC/C=C/C1=CC2=CC(=O)C(C)(OC(=O)c3cnc4ccccc4n3)C(=O)C2=CN1CCc1ccccn1 (stereo not given),5.97%,
CC1(OC(=O)CCc2ccccc2)C(=O)C=C2C=C(c3ccc(C#N)cc3)N(C3CCCCC3)C=C2C1=O (stereo not given),-0.0576%,
CCCCC1=CC2=C(c3ccco3)C(=O)C(C)(OC(=O)c3ccc(OC)cc3)C(=O)C2=CN1C1CC1 (stereo not given),0.932%,
COC(=O)[C@H](Cc1ccccc1)NC(=O)O[C@@H]1C(=O)c2cc(OC)ccc2O[C@H]1c1cccc(OC)c1,0.0105%,
CC#CCN1c2ccccc2[C@]23C[C@@H](C(=O)OC)N(S(=O)(=O)c4cccs4)C2=NC(C(=O)OC)=C(C(=O)OC)[C@H]13,0.919%,
CCOC(=O)NN=C1C[C@@H](O)[C@@H](O)[C@@H]2[C@H]3C(=O)N(C4CCCCC4)C(=O)[C@@H]3CC[C@@H]12,1.79%,
COC(=O)CCC(=O)OC1(C)C(=O)C2=CN(Cc3ccccc3)C(c3ccc(OC)cc3)=CC2=C(Br)C1=O (stereo not given),-8.91%,
CCCCC1=CC2=C(c3ccco3)C(=O)C(C)(OC(=O)c3ccc(OC)cc3)C(=O)C2=CN1c1ccccc1 (stereo not given),,inactive
COCC(=O)N1CCc2nc(-c3ccc(OC)cc3C)c3c(c2C1)CO[C@@H](c1ccccc1)C3,-7.2%,
CC(C)CON=C1C[C@@H](O)[C@@H](O)[C@@H]2[C@H]3C(=O)N(c4cccc(Oc5ccccc5)c4)C(=O)[C@@H]3CC[C@H]12,10.8%,
COC(=O)C1=C(C)N(Cc2ccccc2)C(=O)N[C@H]1c1ccco1,0.278%,
CC#CCN1c2ccccc2[C@]23C[C@@H](C(=O)OC)N=C2NC(C(=O)OC)=C(C(=O)OC)[C@H]13,0.0053%,
C=CCN1c2ccccc2[C@]23C[C@@H](C(=O)OC)N(C(=O)CC(C)C)C2=NC(C(=O)OC)=C(C(=O)OC)[C@H]13,-8.53%,
COC/C=C/C1=CC2=CC(=O)C(C)(OC(=O)c3cnc4ccccc4n3)C(=O)C2=CN1CCCOC(C)C (stereo not given),-0.859%,
CCOC(=O)C=CCCCC=CC(=O)c1ccccc1,-13.3%,
CC(=O)c1ccc([C@@H]2C=C[C@H](O)[C@@H](CO)O2)cc1,-5.4%,
C=CCN1C=C2C(=O)C(C)(OC(=O)CCC(=O)OC)C(=O)C=C2C=C1C1CC1 (stereo not given),-16.1%,
Cc1ccc(S(=O)(=O)N[C@@H]2COC(=O)[C@@H](C)COC(=O)CC=C[C@H]2C)cc1,6.45%,
C=CC1=C2C=C(C3CC3)N(CCCN(CC)CC)C=C2C(=O)C(C)(OC(=O)c2ccco2)C1=O (stereo not given),0.362%,
C=CCN1c2ccccc2[C@]23C[C@@H](C(=O)OC)N(C(=O)c4ccco4)C2=NC(C(=O)OC)=C(C(=O)OC)[C@H]13,-2.18%,

# Source: PubChem BioAssay (NCATS)
